CD40 NFkB inh – inhibitors of CD40-induced NF-kB signaling, primary screen, BL2 cells, luciferase reporter, single point | CD40L-induced, 4 h | inhibition, % at 10 µM | 83,000 tested, 0.94% active | AID 1053188, 2014;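 active = mean inhibition of at least 50% with a set share of replicates also reaching that level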;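 note: 0% = neutral control wells and 100% = IKK inhibitor VII at 50 µM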
* hit, by the source's call; [ ] = dose if it differs, or a comment. The sample as a whole holds a higher share of hits than the screen did.

Screening CCCCC(CC)C(=O)Nc1ncc([N+](=O)[O-])s1 (stereo unspecified) returned CD40 NFkB inh 8.2.
Screening COc1ccc(N=C2NN=C(c3ccc4c(c3)OCCO4)CS2)cc1 returned CD40 NFkB inh -11.2.
O=S(=O)(c1cccs1)N1CCCCN2[C@H](C1)[C@@H](c1ccc(Br)cc1)[C@@H]2CO was read as CD40 NFkB inh 2.1[25 µM].
For C[C@H]1CN([C@@H](C)CO)C(=O)c2c(c3ccccc3n2C)-c2ccccc2CO[C@@H]1CN(C)Cc1ccc(C(F)(F)F)cc1 the results were CD40 NFkB inh 15.5.
Screening COc1ccc(C#Cc2ccc([C@@H]3[C@H]4CN(C(=O)Nc5cccc(F)c5)CCCCN4[C@H]3CO)cc2)cc1 returned CD40 NFkB inh 5.3[25 µM].
CC(=O)Nc1ccc2c(c1)Cc1ccc(Cl)cc1-2 was read as CD40 NFkB inh -51.4.
Screening Cn1ccc2cc3c(cc21)CCN3C(=O)Nc1cccnc1 returned CD40 NFkB inh active[25 µM].
`COC(=O)[C@H]1[C@H](CO)[C@H]2Cn3c(ccc(-c4ccc(F)cc4)c3=O)[C@H]2N1C` gave CD40 NFkB inh -17.3[25 µM].
O=C(C[C@H]1CC[C@H](NS(=O)(=O)c2ccccc2F)[C@H](CO)O1)NCCCN1CCOCC1 was read as CD40 NFkB inh -1.3[25 µM].
COC(=O)/C=C/S(=O)(=O)c1ccc(NC(C)=O)cc1 was read as CD40 NFkB inh 106.5*.
`C[C@@H]1CCCCO[C@@H](CN(C)Cc2ccc(Cl)c(Cl)c2)[C@H](C)CN([C@H](C)CO)C(=O)c2cc(NS(=O)(=O)c3cccs3)ccc2O1` gave CD40 NFkB inh 58.2*[25 µM].
For CC(C)NC(=O)Nc1cccc2c1O[C@H](CN(C)C)[C@H](C)CN(C)C2=O the results were CD40 NFkB inh -0.7.
For CCNC[C@@H]1[C@@H](c2ccc(-c3ccc(F)cc3)cc2)[C@@H](CO)N1C(=O)C1CC1 the results were CD40 NFkB inh 6.2[25 µM].
`Cc1sc2ncnc(SCC#N)c2c1C` gave CD40 NFkB inh 5.7.
`COc1ccc(C(=O)N2CCC(N3CCN(c4ccccc4)CC3)CC2)cc1` gave CD40 NFkB inh 3.2.
`COc1cccc(-c2ccc3c(c2)[C@@H]2[C@@H](CCN2S(=O)(=O)c2ccccc2F)[C@H](CO)N3)c1` gave CD40 NFkB inh 8.8[25 µM].
Screening N#C[C@H]1[C@@H](c2ccc(C#CC3CC3)cc2)[C@@H](CO)N1C(=O)c1cccc(F)c1 returned CD40 NFkB inh 2.0.
For Cc1cc(S(=O)(=O)c2ccc(Cl)cc2)nc(S(=O)(=O)c2ccc(Cl)cc2)c1C#N the results were CD40 NFkB inh 112.3*.
Screening CC(C)[C@H](C)NC(=O)N(C)C[C@@H]1OCc2ccccc2-c2ccccc2C(=O)N([C@@H](C)CO)C[C@@H]1C returned CD40 NFkB inh -6.3.
For COc1cccc(-c2ccc3n(c2=O)C[C@@H]2[C@@H](CO)[C@H](C(=O)NC4CCCC4)[C@H]3N2C)c1 the results were CD40 NFkB inh -0.1.
For COc1ccc(-c2ccc([C@H]3[C@@H](CO)N4C(=O)CN(Cc5ccccc5)C[C@@H]34)cc2)cc1 the results were CD40 NFkB inh 8.1.
`Cc1cc(Nc2nc3c(c(=O)n(C)c(=O)n3C)n2C)n(-c2ccc(Cl)cc2)n1` gave CD40 NFkB inh -4.9.
COc1cccc(S(=O)(=O)N2C[C@@H](O)COC[C@@H]3O[C@@H](CC(=O)NCCCN4CCOCC4)CC[C@H]32)c1 was read as CD40 NFkB inh 2.1[25 µM].
C[C@@H]1CN([C@@H](C)CO)C(=O)c2cccc(N(C)C)c2O[C@H]1CN(C)Cc1ccc(C(=O)O)cc1 was read as CD40 NFkB inh -9.6.
CNc1c2cccc(C)c2nc2c(C(=O)NCCN(C)C)cccc12 was read as CD40 NFkB inh 85.5*.
`c1ccc(-c2noc(C3CCC3)n2)nc1` gave CD40 NFkB inh 2.3.
`COC(=O)c1cc(=O)c2ccc(OC)cc2o1` gave CD40 NFkB inh -3.8.
For Cc1ccc(S(=O)(=O)CCC(=O)NCCC2=CCCCC2)cc1 the results were CD40 NFkB inh 47.8*.
CN(C)C(=O)c1cc(-c2ccccc2)no1 was read as CD40 NFkB inh -47.9.
C[C@@H]1CN([C@@H](C)CO)C(=O)c2c(c3ccccc3n2C)-c2ccccc2CO[C@@H]1CN(C)C(=O)c1ccccc1 was read as CD40 NFkB inh 8.4.
Screening C[C@H](CO)N1C[C@H](C)[C@H](CN(C)C(=O)[C@H](Cc2ccccc2)N(C)C)OCc2ccccc2-c2c(n(C)c3ccccc23)C1=O returned CD40 NFkB inh 24.8[25 µM].
O=C(Cc1ccccn1)N[C@@H]1CC[C@H](CCNS(=O)(=O)c2cccc(F)c2)O[C@H]1CO was read as CD40 NFkB inh 6.3[25 µM].
Screening N#Cc1cccc(-c2ccc(C3[C@@H]4CN(S(=O)(=O)c5ccccc5F)C[C@H]3N4)cc2)c1 (stereo partly specified) returned CD40 NFkB inh 2.1.
Screening O=C(c1nnsc1S(=O)(=O)c1ccc(Cl)cc1)N1CCOCC1 returned CD40 NFkB inh 96.6*.
CN(C)CC(=O)N1[C@H](CO)[C@@H](c2ccc(-c3ccc(C(=O)N(C)C)cc3)cc2)[C@@H]1C#N was read as CD40 NFkB inh -14.1.
Screening S=C(NCc1ccc(Cl)cc1)N1CCN(c2ccccn2)CC1 returned CD40 NFkB inh 5.9.
Screening O=C1C(=Cc2cccc(F)c2)Cc2ccccc21 returned CD40 NFkB inh -137.0.
For Cc1onc(-c2ccccc2)c1C(=O)OCC(=O)Nc1ccccc1 the results were CD40 NFkB inh -11.8.
`Cn1cccc1C(=O)OCC(=O)Nc1ccc2c(c1)OCCO2` gave CD40 NFkB inh 55.2*.
S=C(Nc1ccccc1Oc1ccccc1)NC1CCCC1 was read as CD40 NFkB inh 8.6.
Screening CCS(=O)(=O)N1CC2(C1)[C@@H](c1ccccc1)[C@@H](CO)N2Cc1ccccn1 returned CD40 NFkB inh -2.7[25 µM].
For CCc1nc2ccc(C(=O)N3CCC(C(N)=O)CC3)cc2nc1CC the results were CD40 NFkB inh 30.9.
`COc1ccc(-c2ccc3c(c2)[C@@H]2[C@@H](CCN2C(=O)C2CCC2)[C@H](CO)N3C)cc1` gave CD40 NFkB inh 57.8*.
COc1cccc(C(=O)Nc2ccc3c(c2)C(=O)N(C)[C@@H]2CC[C@H](CC(=O)NCc4ccc(F)cc4)O[C@@H]2CO3)c1 was read as CD40 NFkB inh 8.6[25 µM].
C[C@H]1CN([C@@H](C)CO)S(=O)(=O)c2ccc(-c3cncnc3)cc2O[C@@H]1CN(C)Cc1ccncc1 was read as CD40 NFkB inh -20.1[25 µM].
For C/C=C/c1ccc([C@@H]2[C@H]3CN(S(=O)(=O)c4ccc(OC)cc4)CCCCN3[C@H]2CO)cc1 the results were CD40 NFkB inh 21.7[25 µM].

Compound activity (PubChem BioAssay)
